Test results as given in PubChem BioAssay AID1852 (Sanford-Burnham Center for Chemical Genomics, 2009).
The campaign covered roughly 2,500 compounds. About 1,100 (44%) were called active.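 How the source made its calls: active means inhibition above 50% at 4 µM in the single-point screen; inactive means inhibition of 50% or less.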 The set was probably picked from earlier hits. This is one part of the list.

experiment: TNF-a-driven NF-kB reporter inhibitors, primary screen, selectivity assay for NOD1/NOD2 signaling inhibitor project, cell-based, HEK293T NF-kB-Luc, luminescence (AID 1852); details: TNF-a induced, 14 h, at 4 µM, active compounds read high

| SMILES | inhibition |
| --- | --- |
| COc1cccc(Cn2c(NCc3cccnc3)nc3c2c(=O)n(C)c(=O)n3C)c1 | 37.8% (inactive) |
| COc1ccc(NS(=O)(=O)c2ccc(-c3cnc(C4CC4)o3)cc2)cc1OC | 38.9% (inactive) |
| Nc1ccc(S(=O)(=O)Nc2nccc(/C=C/c3ccc(Cl)cc3Cl)n2)cc1 | 4% (inactive) |
| O=C1CCC2S/C(=C/Nc3ccc(C(F)(F)F)cc3)C(=O)N12 (centres undefined) | 95.8% (active) |
| O=C(NCC1CCN(Cc2ccc(Cl)cc2)CC1)C1CCCN(c2ncnc3c2nc2n3CCCCC2)C1 (centres undefined) | 57.9% (active) |
| O=[N+]([O-])c1cccc(S(=O)(=O)NCc2ccncc2)c1 | 42.3% (inactive) |
| CCOc1cc(C)c(Cl)cc1S(=O)(=O)n1nnc2ccccc21 | 63.8% (active) |
| CCSc1nsc(NC(=O)Nc2cccc(F)c2)n1 | 46.9% (inactive) |
| Cc1ccc(NCC(=O)N/N=C\c2ccc([N+](=O)[O-])o2)cc1 | 35.7% (inactive) |
| CN(/N=C/c1cc(Cl)cc(Cl)c1O)C(=S)NC(C)(C)C | 82.6% (active) |
| Cc1cc(C)nc(SC2=CS(=O)(=O)c3ccccc32)n1 | 14.1% (inactive) |
| COc1ccc(-n2c(C)c([N+](=O)[O-])c3ccc(O)c(CN4CCCCC4)c32)cc1 | 28.8% (inactive) |
| O=C1ON=C(c2ccc(Cl)cc2)/C1=C/c1ccc(O)cc1 | 29.2% (inactive) |
| O=C(Sc1cccc2cccnc12)c1ccccc1Br | 105% (active) |
| COc1ccc(NC(=O)/C(C#N)=C/c2cc(C)n(-c3ccc(N4CCOCC4)c([N+](=O)[O-])c3)c2C)cc1 | 15% (inactive) |
| CC(C)(C)OC(=O)NCC(=O)Oc1cc2oc(=O)cc(-c3ccccc3)c2cc1Cl | 58% (active) |
| O=C(c1ccc(S(=O)(=O)N2CCCCC2)cc1)N1CCN(CCN2C(=O)c3cccc4cccc(c34)C2=O)CC1 | 31% (inactive) |
| CC(=O)c1ccc(NC(=O)C2CCCN(c3ncnc4c3nc3n4CCCCC3)C2)cc1 (centres undefined) | 22.3% (inactive) |
| O=C(Nc1nccs1)c1sc2cc(Cl)ccc2c1Cl | 103% (active) |
| Cc1ccc(C(C)C)c(OCc2ccc(C(=O)N/N=C/c3ccc(C(=O)O)cc3)cc2)c1 | 64.9% (active) |

| SMILES | inhibition |
| --- | --- |
| COC(=O)c1ccc2nc(Nc3nc4ccc(F)cc4s3)sc2c1 | 0% (inactive) |
| O=c1cc(C(F)(F)F)[nH]c2ccc(C(F)(F)F)cc12 | 73.1% (active) |
| CCCCCCc1cc2cc(S(=O)(=O)c3ccc(Cl)cc3)c(=O)oc2cc1O | 65.1% (active) |
| COc1ccc(NS(=O)(=O)c2ccc(N/N=C(\C)c3ccncc3)c([N+](=O)[O-])c2)cc1 | 51.9% (active) |
| Cc1ccc(-n2c3nc(=O)[nH]c(=O)c-3cc3cc([N+](=O)[O-])ccc32)cc1C | 41.9% (inactive) |
| CC(C)(C)C(=O)Cn1ncc(Cl)c(Cl)c1=O | 10.7% (inactive) |
| Cc1ccc(C(=O)c2cnc3cc4c(cc3c2S(=O)(=O)c2ccccc2)OCCO4)cc1 | -56.6% (inactive) |
| O=C(Nc1ccc(F)c([N+](=O)[O-])c1)c1cccs1 | 4.2% (inactive) |
| C[C@@H](C(=O)NCCc1ccccc1)N1C(=O)N2CCc3c([nH]c4ccccc34)[C@@]2(C)C1=O | 38.1% (inactive) |
| C=CCn1c(Oc2ccccc2F)nc2c1c(=O)n(C)c(=O)n2C | 78.4% (active) |
| Cc1[nH]c(=O)c(C(=O)/C=C/c2ccccc2)c2c1CCCC2 | 92% (active) |
| COc1ccc(-c2cn[nH]c2-c2ccc(OC)cc2)cc1 | 63.6% (active) |
| COc1ccc(Cc2[nH]n3c(=O)c(Cl)c(C)nc3c2-c2ccccc2)cc1 | 106% (active) |
| COc1ccc(C2C(C(=O)N3CCOCC3)CCC(=O)N2c2ccc(OC)cc2)cc1 (centres undefined) | 17.2% (inactive) |
| CCOc1cccc2sc(NC(=O)CCS(=O)(=O)c3ccccc3)nc12 | -6.7% (inactive) |
| N#CC(c1ccccc1)c1ccc2c(C(F)(F)F)cc(C(F)(F)F)nc2n1 (centres undefined) | 20.4% (inactive) |
| Oc1nc(Nc2ccc(Cl)cc2Cl)sc1/C=C1\C=Nc2ccccc21 | 5.6% (inactive) |
| CCOC(=O)N1CCN(C(=O)C2CCCN(Cc3nc(-c4ccc(Cl)cc4)oc3C)C2)CC1 (centres undefined) | 56.2% (active) |
| CC1(C)CC(=O)C2=C(C1)Oc1nc3ccccc3cc1C2C(C#N)C#N (centres undefined) | 29.6% (inactive) |
| COc1cc(CNc2ccc3[nH]c(=O)[nH]c3c2)ccc1OCc1ccccc1Cl | 31.1% (inactive) |

| SMILES | inhibition |
| --- | --- |
| Cc1cc2nc(-c3ccc(SCc4ccccn4)nc3)[nH]c2cc1C | 78.5% (active) |
| C/C(=N\NC(=O)Cc1ccc(Cl)cc1)c1ccccn1 | 101% (active) |
| COc1ccc2sc3c(=O)[nH]c4ccccc4c3c2c1 | 54.1% (active) |
| COC(=O)c1ccccc1OCCCOc1ccc(C)cc1OC | -116% (inactive) |
| CC(C)C(=O)N1CCN(c2nc(-c3ccc(Cl)cc3)cs2)CC1 | -37.6% (inactive) |
| Cc1cc(Br)ccc1NC(=O)CNC(=O)Cn1ncc(Cl)c(Cl)c1=O | 94.4% (active) |
| C/C(=N\NC(=O)c1cc2ccccc2cc1O)c1ccccn1 | -5.1% (inactive) |
| CCOC(=O)C1(CCc2ccccc2)CCN(C(=O)CN2C(=O)CSC2=O)CC1 | -1.6% (inactive) |
| Cc1[nH]n(-c2nc(-c3ccc(Cl)cc3)cs2)c(=O)c1N=Nc1ccc(O)cc1 | 48.4% (inactive) |
| CC[n+]1c(/C=C/N(C)c2ccccc2)n(-c2ccccc2)c2ccc(-c3nc4ccccc4s3)cc21 | 102% (active) |
| O=C(CNc1cccc2ccccc12)N/N=C/c1ccc([N+](=O)[O-])o1 | 34% (inactive) |
| CN1C(=O)C(C)(C)c2cc(S(=O)(=O)N3CCN(c4ccccc4)CC3)ccc21 | 16% (inactive) |
| Cc1ccnc(NC(=O)Cc2ccc(-c3ccccc3)cc2)c1 | 48.8% (inactive) |
| COc1ccc(NC(=O)CSc2ccc(-c3cccs3)nn2)c(OC)c1 | 72.8% (active) |
| Cc1ccc(C(C)C)c(OCc2ccc(-c3nnco3)cc2)c1 | 12.4% (inactive) |
| N#Cc1ccc(C(=O)Nc2nc(-c3cccs3)c(C(=O)C(F)(F)F)s2)cc1 | 70% (active) |
| O=C(NC(NC(=S)Nc1ccccc1Cl)C(Cl)(Cl)Cl)c1cccc(Cl)c1 (centres undefined) | -7% (inactive) |
| CC(=O)c1c(C)[nH]c(C(=O)OCC(=O)Nc2ccc(C)cc2[N+](=O)[O-])c1C | 79.4% (active) |
| CC1=C(C(=O)OCc2ccc3c(c2)OCO3)C(c2ccccc2)NC(=O)N1 (centres undefined) | 96.6% (active) |
